The source made the active and inactive calls. The calls were made as follows: active = hit-call score of the fitted dose curve at least 0.9, where 1 is the maximum; inactive = score below 0.9.
experiment: BSK_hDFCGF_Proliferation: Cell Proliferation Assessment in the BioMAP Diversity Plus: hDFCGF Assay (AID 2283059); conditions: primary human foreskin fibroblasts;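 also: curves fitted for both rise and fall of signal versus DMSO baseline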
Procedure: BSK_hDFCGF is a cell-based, multiplexed-readout assay that uses foreskin fibroblast, a human skin primary cell, with measurements taken at 24 hours after chemical dosing in a 96-well plate.BSK_hDFCGF_Proliferation is an assay component measured in the BSK_hDFCGF assay. It measures […] related to cell proliferation using Sulforhodamine staining technology.Data from the assay component BSK_hDFCGF_Proliferation was analyzed into 1 assay endpoint. This assay endpoint, BSK_hDFCGF_Proliferation, was analyzed with bidirectional fitting relative to DMSO as the negative control and baseline of activity. Using a type of viability reporter, measures of total protein for gain or loss-of-signal activity can be used to understand the viability at the cellular-level. Furthermore, this assay endpoint can be referred to as a secondary readout, because this assay has produced multiple assay endpoints where this one serves a viability function. To generalize the intended target to other relatable targets, this assay endpoint is annotated to the cell cycle intended target family, where the subfamily is proliferation.
The levels of cell surface (or secreted, indicated by the prefix "s") biomarker endpoints were measured by ELISA. Overt cytotoxicity to cells in confluent adherent cultures (all systems other than the BT system) was assessed by measuring total protein levels using sulforhodamine B (SRB) staining in parallel cultures at the time of biomarker measurements, indicated as SRB endpoints. For proliferation assays for adherent cell types, individual cell types are cultured at sub-confluence and relative cell numbers quantified by SRB staining at time points optimized for each system (48 h: 3C and CASM3C systems; 72 h: BT and HDF3CGF systems; 96 h: SAg system). SRB was performed by staining cells with 0.1% SRB after fixation with 10% TCA and reading wells at 560 nm.Viability and proliferation of PBMC (T cells) was quantified by Alamar Blue reduction for the SAg and BT systems. For PBMC viability (referred to as PBMC Cytotoxicity within the assay endpoint names), cells were plated (75,000/well in a 96-well plate) and then chemical samples added for 1 h before addition of activators, SEB and TSST-1 (20 ng/mL final concentration each). Cells were incubated for 90 h. Then, Alamar Blue (20 uL/well) (Invitrogen, Cat DAL1100) was added for 6 h, and the plates were read with a fluorescence microplate reader at 546/580 nm (excitation/emission). For PBMC proliferation, cells were plated and activated as above but incubated for only 16 h prior to addition of Alamar Blue. Plates were read after 6 h.

Structure (SMILES)	outcome	AC50
CC(C)c1cccc(C(C)C)c1NC(=O)NS(=O)(=O)c1cc(C(C)(C)O)co1	inactive	
CCOCCOCCO	inactive	
O=C(NS(=O)(=O)/C=C/c1cccs1)c1ccc(F)cc1Br		6.17 µM (active)
CCCCC(CC)CO (stereo not given)	inactive	
CCCCCCC(C=O)=Cc1ccccc1		28.9 µM (active)
O=C(O)c1[nH]n(-c2ccc(S(=O)(=O)O)cc2)c(=O)c1N=Nc1ccc(S(=O)(=O)O)cc1	inactive	
CC1(C)C(=O)NC(=O)N1CO	inactive	
CC(C)NCC(O)c1ccc(O)c(O)c1 (stereo not given)		26.4 µM (active)
Cc1occc(=O)c1O	inactive	
CCCC[C@H]1CN(CC2CCOCC2)C(=O)OC12CCN(C1(C)CCN(C(=O)c3c(C)ncnc3C)CC1)CC2	inactive	
CC(C)COC(=O)CCCCC(=O)OCC(C)C	inactive	
CCCCC(CC)COP(=O)(OCC(CC)CCCC)OCC(CC)CCCC (stereo not given)		7.49 µM (active)
C/C=C/c1ccc(OC)cc1	inactive	
O=C1CCCCC1	inactive	
O=C(O)c1cccnc1	inactive	
Cc1ccc(-c2cc(C(F)(F)F)nn2-c2ccc(S(N)(=O)=O)cc2)cc1	inactive	
CC(C)OC(=O)C(C)(C)Oc1ccc(C(=O)c2ccc(Cl)cc2)cc1		26.4 µM (active)
CO[C@@H]1COCC[C@@H]1N[C@@H]1CC[C@@](C(=O)N2CCc3ncc(C(F)(F)F)cc3C2)(C(C)C)C1	inactive	
Oc1ccccc1O		12 µM (active)
COC(=O)CCCC(=O)OC	inactive	

Structure (SMILES)	outcome	AC50
CCCCC(CC)COC(=O)CCCCCCCC(=O)OCC(CC)CCCC (stereo not given)	inactive	
CC(=O)S[C@H](C(=O)N[C@H]1Cc2ccccc2[C@H]2CCC[C@@H](C(=O)O)N2C1=O)C(C)C	inactive	
CCc1nc(N)nc(N)c1-c1ccc(Cl)cc1	inactive	
C=CCCCCCCCCCCCC	inactive	
CCCCCCCC(=O)OC	inactive	
CC(=O)O		31.2 µM (active)
N[C@@H](Cc1c[nH]c2ccccc12)C(=O)O	inactive	
O=NO	inactive	
NC=O		19.2 µM (active)
c1ccc2occc2c1	inactive	
O=Cc1ccccc1C=O	inactive	
O=C1OC(c2ccc(O)cc2)(c2ccc(O)cc2)c2ccccc21		28 µM (active)
CN(C)CCCN1c2ccccc2Sc2ccc(Cl)cc21		16.6 µM (active)
CCCCOC(=O)CCCCC(=O)OCCCC	inactive	
O=C(O)CC(O)(CC(=O)O)C(=O)O	inactive	
O=C(N[C@@H](c1ccccc1)[C@@H]1CCCCN1)c1cccc(C(F)(F)F)c1Cl		28.7 µM (active)
CCCCCCCCCCCCCCOS(=O)(=O)O		5.36 µM (active)
CCCCCCCCCCCCCCCCO		6.73 µM (active)
CCCC(=O)O	inactive	
CN(C)C(=O)NC1(c2ccccc2)CCN(CCC[C@]2(c3ccc(Cl)c(Cl)c3)CCCN(C(=O)c3ccccc3)C2)CC1		6.29 µM (active)

From PubChem BioAssay (EPA / NIEHS)
